Compounds with a hit are over-represented: about 7.5% of the library has one in this group of screens.
NPC1 promoter act: activates the NPC1 promoter. Potency, µM (series often up to 9.22 µM), inactives show at the top dose activation, usual class: activators. AID 485313. Huh7 NPC1 promoter luciferase reporter, 24 h. 320,000 compounds, 2.4% hits; further: % of control where 0% means no effect; nearly all actives have a fitted effect of over 60% in size
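Huh7 cells stably carrying NPC1 promoter–luciferase, plated in Opti-MEM with 10% FBS for 2 h, were exposed to compound in DMSO for 24 h at 37 °C; luciferase reagent was added for 10 min and luminescence read.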
FLuc counter: firefly luciferase modulation, counter-screen for miR-21 project; P08659; purified FLuc, Km substrates, luminescence inhibition; Potency, µM (series often up to 57.5 µM), for the others: at the highest dose activity change, negative = inhibition, most hits filed as inhibitors; 360,000 compounds, 6.9% hits;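 further: plate controls were vehicle for no effect and reference inhibitor for full effect; nearly all actives have a fitted effect of over 55% in size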
Target sequence (P08659 whole entry, looked up): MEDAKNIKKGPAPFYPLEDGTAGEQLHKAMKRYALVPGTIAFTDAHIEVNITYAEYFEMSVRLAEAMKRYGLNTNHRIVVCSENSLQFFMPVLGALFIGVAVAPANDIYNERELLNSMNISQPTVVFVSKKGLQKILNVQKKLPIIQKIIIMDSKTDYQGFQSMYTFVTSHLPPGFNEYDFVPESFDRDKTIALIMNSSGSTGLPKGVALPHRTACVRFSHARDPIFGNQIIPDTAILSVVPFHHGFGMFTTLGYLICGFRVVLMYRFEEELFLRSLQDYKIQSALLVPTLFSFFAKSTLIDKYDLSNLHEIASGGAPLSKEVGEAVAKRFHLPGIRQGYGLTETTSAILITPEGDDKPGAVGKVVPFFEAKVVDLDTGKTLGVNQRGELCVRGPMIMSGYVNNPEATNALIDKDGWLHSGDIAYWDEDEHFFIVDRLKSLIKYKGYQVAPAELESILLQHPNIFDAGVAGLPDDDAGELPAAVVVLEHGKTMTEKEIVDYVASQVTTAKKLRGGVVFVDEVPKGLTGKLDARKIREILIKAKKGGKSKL
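Biochemical qHTS of compounds, final roughly 60 µM downward over six points, against 10 nM purified firefly luciferase using Km concentrations of substrates (10 uM D-luciferin, 10 uM ATP) in Tris acetate pH 7.5 buffer; luminescence output.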
ELG1 genotoxic: inducers of genotoxicity in HEK293T ELG1-luciferase cells; HEK293T ELG1-luciferase reporter, luminescence, 16 h; Potency, µM (top dose mostly 46 µM), for inactives: top-dose activity change, positive = activation, hits mostly activators; 330,000 compounds, 1.3% hits; AID 504466; further: % of control where 0% means no effect; nearly all actives have a fitted effect of over 60% in size
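Quantitative HTS format in 1536-well plates. HEK293T ELG1-luciferase reporter cells receive test compound and are incubated 16 hr at 37 °C, 5% CO2; ONE-Glo added, 30 min room temperature, then luminescence read.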
SMN2 splice enh: SMN2 splice variant enhancement. Potency, µM (series often up to 46.1 µM), for inactives: top-dose activity change, positive = activation, hits mostly activators. 210,000 compounds, 2.8% hits. HEK293 SMN2-luciferase splicing reporter, luminescence, 30-36 h; further: % of control where 0% means no effect; nearly all actives have a fitted effect of over 55% in size
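HEK293 cells carry an SMN2 […]–luciferase reporter in which exon 7 inclusion puts luciferase in frame. Cells were plated 10-12 h before compound addition, then incubated 30-36 h at 37C. ONE-Glo luminescence was read; sodium butyrate at 4.5 mM final served as control.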
Rab9 promoter act: activators of Rab9 promoter. Huh7 Rab9 promoter-luciferase reporter, luminescence, 24 h. Potency, µM (series often up to 9.22 µM), for the others: top-dose activation, negative = inhibition, hits mostly activators. 320,000 compounds, 2.8% hits. AID 485297; further: % of control where 0% means no effect; nearly all actives have a fitted effect of over 60% in size
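Measured in stably transfected Huh7 cells bearing a Rab9 promoter–luciferase construct: 24 h compound treatment at 37 °C, followed by luminescence detection.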
* hit, by the source's call; ? = inconclusive; . = no result shown; [ ] = dose if it differs, or a comment. The call rests on the fitted dose curve; in most records, active means well fitted curve in the direction sought with a large enough effect; inconclusive means small, poorly fitted or top-dose-only effect, or another doubt; inactive means no such curve, though single readings can be large; an effect the other way counts as inactive or inconclusive. Potency means the concentration at half of the fitted maximal effect.

SMILES	NPC1 promoter act	FLuc counter	ELG1 genotoxic	SMN2 splice enh	Rab9 promoter act
N/C(=N\OC(=O)Cc1ccccc1[N+](=O)[O-])c1cccc(Br)c1	-2%	?	3%	.	1%
O=C(CN1C(=O)COc2ccc(S(=O)(=O)N3CCOCC3)cc21)NCc1ccc(F)cc1	.	-3%	.	.	.
O=C(O)c1cc2c(cc1NC(=O)c1ccccc1C(F)(F)F)OCCCO2	2%	-15%	0%	.	0%
O=C(NOCc1ccccc1)c1ccc(Cl)cc1Cl	0.56µM*	1.3µM*	?	.	0.4µM*
O=C(CCCc1nc(-c2ccccc2Cl)no1)NC1CCCCC1	0%	-11%	-9%	-14%	2%
COC(=O)CS	.	.	.	-2%	.
O=C(Nc1nc2ccc([N+](=O)[O-])cc2s1)C1CCCO1 (stereo not drawn)	?	15µM*	?	?	2.2µM*
CC/C(=N\NC(=O)c1csc(C)c1C)c1cccs1	2µM*	2.4µM*	?	14µM*	1.1µM*
CC(C)(C)c1ccc(OCCOCCn2c(-c3ccc(Cl)cc3)nc3ccccc3c2=O)cc1	.	-7%	.	9%	.
COc1cccc(CSc2nc3ccncc3[nH]2)c1	1.6µM*	13µM*	-18%	.	2.8µM*
CCn1c(=O)cc(OCC(=O)N2CCN(c3cccc(Cl)c3)CC2)c2ccccc21	.	-14%	.	4%	.
CN1CCN(CCc2nc3cc(NC(=O)c4ccco4)ccc3n2C)CC1	-3%	4%	2%	.	1%
COc1ccc(Cl)cc1NC(=O)CN(C)CC(=O)Nc1cc(OC)c(OC)c(OC)c1	-31%	-1%	-9%	.	-16%
CCOc1ccc(CCNC(=O)CSc2ncn[nH]2)cc1OCC	-5%	0%	5%	.	-1%
Cc1cc(C)nc(Nc2ccc(C(=O)O)cc2)n1	3.5µM*	15µM*	?	11µM*	1.8µM*
Cc1cc2nc(-c3ccc(SCc4ccccn4)nc3)[nH]c2cc1C	?	5.4µM*	-9%	-19%	2.5µM*
OCn1ncn(-c2ccccc2)c1=S	-2%	7%	2%	22%	-4%
Cc1ccc(Nc2nnc(SCC(=O)Nc3cccc(S(=O)(=O)NC4=NCCCCC4)c3)s2)cc1	11%	1.9µM*	5%	12%	1%
O=C(/C=C/c1ccncc1)c1ccc2c(c1)OCCO2	1%	12µM*	11%	.	-3%
Cc1c(CN2CCC(Oc3ccc(C(=O)N4CCCCC4)cc3)CC2)cnn1C	2%	0%	6%	.	17%
CCOCCOC(=O)COc1ccc(N2C(=O)c3ccccc3C2=O)cc1	-7%	19µM*	-7%	2%	-6%
COc1ccc(OCC(=O)Nc2nc3c(s2)CCCC3)cc1	11%	?	2%	.	6%
Cn1c(S(=O)(=O)Cc2ccc(Cl)cc2)nc2ccccc21	-4%	-6%	-13%	.	-6%
Cc1c(C(=O)NC2CCCCC2)oc2ccc(F)cc12	?	12µM*	?	.	?
C/C(=N\Nc1nc2ccccc2[nH]1)c1ccc(C)o1	22%	11µM*	?	18µM*	?
SMILES	NPC1 promoter act	FLuc counter	ELG1 genotoxic	SMN2 splice enh	Rab9 promoter act
COc1ccccc1/C=N/Nc1nccnc1Cl	27%	12µM*	18µM*	-21%	?
O=C(NNC(=O)c1cccc(C(F)(F)F)c1)c1ccncc1	1%	-11%	2%	.	-4%
Cc1ccc(S(=O)(=O)NNC(=O)CCC(=O)Nc2ccccc2Cl)cc1	0%	1%	0%	.	3%
Cn1cccc1/C=N/NC(=O)c1ccco1	14%	?	?	22%	18%
O=C(c1cc2ccccc2oc1=O)N(Cc1ccc(F)cc1)C1CCS(=O)(=O)C1 (stereo not drawn)	?	19µM*	?	.	3.2µM*
O=C(/C=C/c1ccc2c(c1)OCO2)Nc1nc2ccccc2s1	1.6µM*	1.2µM*	18µM*	3.5µM*	0.79µM*
Cc1cc(C(=O)CN2C(=O)C(=O)N(CC(C)C)C2=O)c(C)n1-c1ccccc1F	2%	17µM*	5%	16%	23%
CCOc1ccc(NC(=O)CN2C(=O)C(c3ccccc3)=NC23CCCCCC3)cc1	.	-4%	.	32%	.
O=C(Nc1cnc2ccccc2c1)c1ccncc1	1.8µM*	12µM*	2.3µM*	21%	3.2µM*
Cc1nn(-c2ccccc2)c(Cl)c1/C=N/NC(=O)CNC(=O)c1ccccc1Cl	6%	19µM*	-3%	4%	7%
O=C(OCc1nc2ccccc2s1)c1ccco1	10%	6.7µM*	?	20%	-2%
CC(=O)OC[C@H]1O[C@@H](n2ncc(=O)[nH]c2=O)[C@H](OC(C)=O)[C@@H]1OC(C)=O	-5%	-2%	-13%	10µM*	1%
O=C(N/N=C/c1cccs1)c1[nH]ncc1Br	3.5µM*	21µM*	16µM*	.	4µM*
O=C(N/N=C/c1ccncc1)c1cc([N+](=O)[O-])cc([N+](=O)[O-])c1O	-4%	27µM*	3%	11%	-10%
COc1cc(C(=O)Oc2cccc(C=O)c2)cc(OC)c1OC	-3%	2%	3%	-18%	-2%
CC(Cc1cccnc1)NC(=O)c1cc(COc2ccc(F)cc2Cl)on1 (stereo not drawn)	-13%	13µM*	-2%	.	9%
O=C(COC(=O)[C@@H]1CC(O)CN1S(=O)(=O)c1ccc2c(c1)OCCO2)Nc1ccccc1F (stereo partly drawn)	-4%	-4%	0%	-1%	-3%
C=CCN=C(NC#N)SCC(=O)c1cccc(OC)c1	3.5µM*	?	6%	?	?
O=C(CSCc1ccco1)c1cccs1	4µM*	9.5µM*	12µM*	7%	1.3µM*
O=C(Nc1c[nH]c(=O)[nH]c1=O)c1ccc2c(c1)C(=O)N(c1cccc([N+](=O)[O-])c1)C2=O	0%	-1%	1%	.	0%
COc1cccc(NC(=O)C(=O)c2cn(CC(=O)N3CCCC3)c3ccccc23)c1	15%	5.4µM*	-4%	.	18%
O=C(N/N=C/c1ccccn1)c1cccs1	5%	19µM*	?	-45%	7%
CC(=O)c1ccc(NC(=O)CSc2ccc3nc(-c4ccccc4)cn3n2)cc1	.	12µM*	.	.	.
CC(=O)Oc1ccc2c(=O)c(Oc3ccccc3)coc2c1OC(C)=O	-4%	-21%	-1%	?	-10%
O=C(N/N=C/c1cccnc1)c1ccccc1Br	3%	-10%	2%	.	-2%
SMILES	NPC1 promoter act	FLuc counter	ELG1 genotoxic	SMN2 splice enh	Rab9 promoter act
CC12C(=O)N(Cc3ccco3)C(=O)C1C1c3ccccc3C2c2ccccc21 (stereo not drawn)	-1%	2%	-9%	-36%	2%
N#Cc1cccc(NC(=O)N2CCCC3(CCN(S(=O)(=O)c4ccccc4)CC3)C2)c1	.	.	.	-25%	.
COc1ccc([N+](=O)[O-])cc1NC(=O)C(C)OC(=O)CC1CCCC1 (stereo not drawn)	1%	5%	0%	.	-6%
Cc1nc(N)nc(N/N=C/c2ccccc2)n1	10%	-17%	12%	.	2%
O=C(COC(=O)/C=C/c1cccc(Br)c1)NC1CCCC1	.	.	0%	.	.
Cc1ccc(C(=O)Nc2ccc(O)cc2C(=O)O)cc1	-4%	11µM*	-5%	-3%	-1%
